# Data from PMC8384837, “Expanding the binding specificity for RNA recognition by a PUF domain”.
# Where a chain is given by its changes, count along the chain named.
# Columns and labels:
# Test in all cases: yeast three-hybrid, YBZ-1, SC-Leu-His + 0.5 mM 3-AT, 4 days
# Conditions in all cases: tags: N-Gal4 AD-HA kept; label: inside an RPR1-promoter hybrid RNA with tandem MS2 sites; ssRNA
# PUM1 PUF domain R6-EWG = target: T1, PUM1 PUF domain R6-EWG (Homo sapiens, UniProt Q14671 828-1176, N1043E;Y1044W;Q1047G)
# T1 sequence: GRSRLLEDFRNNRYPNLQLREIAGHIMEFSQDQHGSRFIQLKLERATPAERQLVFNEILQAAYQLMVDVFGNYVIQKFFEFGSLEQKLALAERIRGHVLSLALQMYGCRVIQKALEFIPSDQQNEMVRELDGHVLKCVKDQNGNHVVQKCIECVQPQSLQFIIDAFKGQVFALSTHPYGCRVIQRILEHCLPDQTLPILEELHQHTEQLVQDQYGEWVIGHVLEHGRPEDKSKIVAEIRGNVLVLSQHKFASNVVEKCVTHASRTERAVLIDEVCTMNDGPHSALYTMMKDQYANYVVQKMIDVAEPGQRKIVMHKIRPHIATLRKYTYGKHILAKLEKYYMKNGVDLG
# Method in brief: (§1)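 The interaction score is the log change in how often each variant appears, from input to selection. Frequencies came from PCR-amplified, Illumina-sequenced repeat regions of Pumilio-1 PUF domain libraries grown in strain YBZ-1 (LexA–MS2 coat fusion, HIS3 reporter) alongside matching RNA elements. Input plates were SC-Leu and selection plates were SC-Leu-His + 0.5 mM 3-AT, each for four days, and the log2 calculation used a pseudocount of 1 where a variant was absent.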
# PUM1 PUF domain R6-VWM = target: T2, PUM1 PUF domain R6-VWM (Homo sapiens, UniProt Q14671 828-1176, N1043V;Y1044W;Q1047M)
# T2 sequence: T1 sequence with E216V, G220M
# Method in brief: as §1
# PUM1 PUF domain R5-RRM = PUM1 PUF domain R5-RRM (Homo sapiens, UniProt Q14671 828-1176, C1007R;Q1011M)
# Method in brief: as §1
# PUM1 PUF domain R5-GSE = PUM1 PUF domain R5-GSE (Homo sapiens, UniProt Q14671 828-1176, C1007G;R1008S;Q1011E)
# Method in brief: as §1
# PUM1 PUF domain R6-AWR = target: T3, PUM1 PUF domain R6-AWR (Homo sapiens, UniProt Q14671 828-1176, N1043A;Y1044W;Q1047R)
# T3 sequence: T1 sequence with E216A, G220R
# Method in brief: as §1
# PUM1 PUF domain R7-LSV = PUM1 PUF domain R7-LSV (Homo sapiens, UniProt Q14671 828-1176, S1079L;N1080S;E1083V)
# Method in brief: as §1
# PUM1 PUF domain R2-RRT = PUM1 PUF domain R2-RRT (Homo sapiens, UniProt Q14671 828-1176, N899R;Y900R;Q903T)
# Method in brief: as §1
# PUM1 PUF domain R2-MVW = PUM1 PUF domain R2-MVW (Homo sapiens, UniProt Q14671 828-1176, N899M;Y900V;Q903W)
# Method in brief: as §1
# PUM1 PUF domain R2-KLS = PUM1 PUF domain R2-KLS (Homo sapiens, UniProt Q14671 828-1176, N899K;Y900L;Q903S)
# Method in brief: as §1
# PUM1 PUF domain R4-ANA = PUM1 PUF domain R4-ANA (Homo sapiens, UniProt Q14671 828-1176, N971A;H972N;Q975A)
# Method in brief: as §1
# PUM1 PUF domain R4-GND = PUM1 PUF domain R4-GND (Homo sapiens, UniProt Q14671 828-1176, N971G;H972N;Q975D)
# Method in brief: as §1
# PUM1 PUF domain R4-QPA = PUM1 PUF domain R4-QPA (Homo sapiens, UniProt Q14671 828-1176, N971Q;H972P;Q975A)
# Method in brief: as §1
# PUM1 PUF domain R3-IFR = PUM1 PUF domain R3-IFR (Homo sapiens, UniProt Q14671 828-1176, C935I;R936F;Q939R)
# Method in brief: as §1
# PUM1 PUF domain R8-QFR = PUM1 PUF domain R8-QFR (Homo sapiens, UniProt Q14671 828-1176, N1122Q;Y1123F;Q1126R)
# Method in brief: as §1
# PUM1 PUF domain R8-RRR = PUM1 PUF domain R8-RRR (Homo sapiens, UniProt Q14671 828-1176, N1122R;Y1123R;Q1126R)
# Method in brief: as §1
# PUM1 PUF domain R3-PFD = PUM1 PUF domain R3-PFD (Homo sapiens, UniProt Q14671 828-1176, C935P;R936F;Q939D)
# Method in brief: as §1
# PUM1 PUF domain R3-SRK = PUM1 PUF domain R3-SRK (Homo sapiens, UniProt Q14671 828-1176, C935S;Q939K)
# Method in brief: as §1
# PUM1 PUF domain R3-RRP = PUM1 PUF domain R3-RRP (Homo sapiens, UniProt Q14671 828-1176, C935R;Q939P)
# Method in brief: as §1
# PUM1 PUF domain R8-QYP = PUM1 PUF domain R8-QYP (Homo sapiens, UniProt Q14671 828-1176, N1122Q;Q1126P)
# Method in brief: as §1
# PUM1 PUF domain R5-KKD = PUM1 PUF domain R5-KKD (Homo sapiens, UniProt Q14671 828-1176, C1007K;R1008K;Q1011D)
# Method in brief: as §1
sequence,measurement,setting,value
GGCUAGAACUAGUGGAUCCCCCGGCGCCCGGCGGCUCGAGCCCGGGUAAGUGAAAAUAGUCUGCAUGCCGCCGGGCGCCAUGCCUGCAGGUCGACUCUAGAAAACAUG,binding signal,PUM1 PUF domain R6-EWG,1.75 log2 enrichment (interaction score)
same,binding signal,PUM1 PUF domain R6-VWM,6.06 log2 enrichment (interaction score)
GGCUAGAACUAGUGGAUCCCCCGGCGCCCGGCGGCUCGAGCCCGGGUAAGUGUGAAUAGUCUGCAUGCCGCCGGGCGCCAUGCCUGCAGGUCGACUCUAGAAAACAUG,binding signal,PUM1 PUF domain R5-RRM,1.28 log2 enrichment (interaction score)
same,binding signal,PUM1 PUF domain R5-GSE,3.41 log2 enrichment (interaction score)
GGCUAGAACUAGUGGAUCCCCCGGCGCCCGGCGGCUCGAGCCCGGGUAAGUGCAAAUAGUCUGCAUGCCGCCGGGCGCCAUGCCUGCAGGUCGACUCUAGAAAACAUG,binding signal,PUM1 PUF domain R6-AWR,2.34 log2 enrichment (interaction score)
GGCUAGAACUAGUGGAUCCCCCGGCGCCCGGCGGCUCGAGCCCGGGUAAGUUUAAAUAGUCUGCAUGCCGCCGGGCGCCAUGCCUGCAGGUCGACUCUAGAAAACAUG,binding signal,PUM1 PUF domain R7-LSV,4.05 log2 enrichment (interaction score)
GGCUAGAACUAGUGGAUCCCCCGGCGCCCGGCGGCUCGAGCCCGGGUAAGUGUAAAGAGUCUGCAUGCCGCCGGGCGCCAUGCCUGCAGGUCGACUCUAGAAAACAUG,binding signal,PUM1 PUF domain R2-RRT,2.91 log2 enrichment (interaction score)
same,binding signal,PUM1 PUF domain R2-MVW,3.45 log2 enrichment (interaction score)
same,binding signal,PUM1 PUF domain R2-KLS,2.37 log2 enrichment (interaction score)
GGCUAGAACUAGUGGAUCCCCCGGCGCCCGGCGGCUCGAGCCCGGGUAAGUGUAUAUAGUCUGCAUGCCGCCGGGCGCCAUGCCUGCAGGUCGACUCUAGAAAACAUG,binding signal,PUM1 PUF domain R4-ANA,3.28 log2 enrichment (interaction score)
same,binding signal,PUM1 PUF domain R4-GND,3.04 log2 enrichment (interaction score)
same,binding signal,PUM1 PUF domain R4-QPA,3.55 log2 enrichment (interaction score)
GGCUAGAACUAGUGGAUCCCCCGGCGCCCGGCGGCUCGAGCCCGGGUAAGUGUAAGUAGUCUGCAUGCCGCCGGGCGCCAUGCCUGCAGGUCGACUCUAGAAAACAUG,binding signal,PUM1 PUF domain R3-IFR,5.53 log2 enrichment (interaction score)
GGCUAGAACUAGUGGAUCCCCCGGCGCCCGGCGGCUCGAGCCCGGGUAAGUGUACAUAGUCUGCAUGCCGCCGGGCGCCAUGCCUGCAGGUCGACUCUAGAAAACAUG,binding signal,PUM1 PUF domain R4-ANA,2.08 log2 enrichment (interaction score)
GGCUAGAACUAGUGGAUCCCCCGGCGCCCGGCGGCUCGAGCCCGGGUAAGCGUAAAUAGUCUGCAUGCCGCCGGGCGCCAUGCCUGCAGGUCGACUCUAGAAAACAUG,binding signal,PUM1 PUF domain R8-QFR,5.16 log2 enrichment (interaction score)
same,binding signal,PUM1 PUF domain R8-RRR,5.62 log2 enrichment (interaction score)
GGCUAGAACUAGUGGAUCCCCCGGCGCCCGGCGGCUCGAGCCCGGGUAAGUGUAAUUAGUCUGCAUGCCGCCGGGCGCCAUGCCUGCAGGUCGACUCUAGAAAACAUG,binding signal,PUM1 PUF domain R3-PFD,4.25 log2 enrichment (interaction score)
same,binding signal,PUM1 PUF domain R3-SRK,2.4 log2 enrichment (interaction score)
same,binding signal,PUM1 PUF domain R3-IFR,3.8 log2 enrichment (interaction score)
same,binding signal,PUM1 PUF domain R3-RRP,4.3 log2 enrichment (interaction score)
GGCUAGAACUAGUGGAUCCCCCGGCGCCCGGCGGCUCGAGCCCGGGUAAGUGUUAAUAGUCUGCAUGCCGCCGGGCGCCAUGCCUGCAGGUCGACUCUAGAAAACAUG,binding signal,PUM1 PUF domain R5-RRM,4.73 log2 enrichment (interaction score)
GGCUAGAACUAGUGGAUCCCCCGGCGCCCGGCGGCUCGAGCCCGGGUAAGUGUAAAUAGUCUGCAUGCCGCCGGGCGCCAUGCCUGCAGGUCGACUCUAGAAAACAUG,binding signal,PUM1 PUF domain R3-PFD,5.31 log2 enrichment (interaction score)
same,binding signal,PUM1 PUF domain R5-RRM,2.27 log2 enrichment (interaction score)
same,binding signal,PUM1 PUF domain R6-AWR,5.74 log2 enrichment (interaction score)
same,binding signal,PUM1 PUF domain R6-EWG,4.03 log2 enrichment (interaction score)
same,binding signal,PUM1 PUF domain R6-VWM,4.44 log2 enrichment (interaction score)
same,binding signal,PUM1 PUF domain R8-QFR,4.27 log2 enrichment (interaction score)
same,binding signal,PUM1 PUF domain R8-QYP,2.62 log2 enrichment (interaction score)
same,binding signal,PUM1 PUF domain R8-RRR,5.23 log2 enrichment (interaction score)
GGCUAGAACUAGUGGAUCCCCCGGCGCCCGGCGGCUCGAGCCCGGGUAAGUGUCAAUAGUCUGCAUGCCGCCGGGCGCCAUGCCUGCAGGUCGACUCUAGAAAACAUG,binding signal,PUM1 PUF domain R5-RRM,4.35 log2 enrichment (interaction score)
same,binding signal,PUM1 PUF domain R5-KKD,3.56 log2 enrichment (interaction score)
